# Source: publication PMC7862700, “An all-to-all approach to the identification of sequence-specific readers for epigenetic DNA modifications on cytosine”
# Experiments:
# Experiment in all cases: DAPPL (digital affinity profiling via proximity ligation, sequencing); 10 mM Tris-HCl pH 7.5, 50 mM NaCl, 1 mM DTT, 4% glycerol, room temperature, 30 min; GST-TFs on glutathione beads, 16-mer random dsDNA library, 0.1% formaldehyde crosslink after washing; high values mean tight binding
# FEV = target: T1, FEV (Homo sapiens, UniProt Q99581 1-238); conditions: protein: recombinant; tags: N-terminal GST; dsDNA, one strand shown
# T1 sequence: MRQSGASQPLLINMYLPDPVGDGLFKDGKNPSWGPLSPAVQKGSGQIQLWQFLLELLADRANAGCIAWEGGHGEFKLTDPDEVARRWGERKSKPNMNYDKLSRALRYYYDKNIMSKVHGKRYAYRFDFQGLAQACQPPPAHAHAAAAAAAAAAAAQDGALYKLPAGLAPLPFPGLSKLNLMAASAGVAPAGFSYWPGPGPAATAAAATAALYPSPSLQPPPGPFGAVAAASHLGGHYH
# In short: (§1)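 Human transcription factors fused to GST were expressed in yeast, captured on glutathione beads, given DNA barcodes and pooled with a GST-only negative control. Pools were incubated with 200 nmole of a 16-mer random double-stranded DNA library in Tris/NaCl/DTT/glycerol buffer at room temperature for 30 min. They were then washed, crosslinked with 0.1% formaldehyde, proximity-ligated (BsaI/T4 ligase, 1 h, 37 °C), PCR-amplified and sequenced on an Illumina NextSeq500. Binding signal is each 6-mer's read frequency for a factor divided by its frequency for the GST control.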
# ETV5 = ETV5 (Homo sapiens, UniProt P41161 1-510); conditions: protein: recombinant; tags: N-terminal GST; dsDNA, one strand shown
# Chain of ETV5 (P41161 whole entry): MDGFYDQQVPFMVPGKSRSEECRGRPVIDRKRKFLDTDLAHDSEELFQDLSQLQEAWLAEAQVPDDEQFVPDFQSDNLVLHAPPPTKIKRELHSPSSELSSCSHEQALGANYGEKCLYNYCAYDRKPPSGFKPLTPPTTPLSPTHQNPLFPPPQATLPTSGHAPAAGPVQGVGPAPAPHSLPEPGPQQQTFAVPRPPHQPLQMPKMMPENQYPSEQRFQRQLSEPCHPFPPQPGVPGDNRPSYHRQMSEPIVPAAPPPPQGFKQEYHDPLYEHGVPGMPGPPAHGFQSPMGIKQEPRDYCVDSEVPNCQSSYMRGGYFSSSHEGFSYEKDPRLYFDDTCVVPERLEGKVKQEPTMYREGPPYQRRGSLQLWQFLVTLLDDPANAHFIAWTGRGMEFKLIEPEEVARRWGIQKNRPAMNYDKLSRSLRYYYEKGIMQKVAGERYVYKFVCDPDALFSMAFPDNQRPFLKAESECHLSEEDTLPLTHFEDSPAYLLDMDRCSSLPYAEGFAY
# In short: as §1
# HSF1 = HSF1 (Homo sapiens, UniProt Q00613 1-529); conditions: protein: recombinant; tags: N-terminal GST; chain copies: 3; dsDNA, one strand shown
# Chain of HSF1 (Q00613 whole entry): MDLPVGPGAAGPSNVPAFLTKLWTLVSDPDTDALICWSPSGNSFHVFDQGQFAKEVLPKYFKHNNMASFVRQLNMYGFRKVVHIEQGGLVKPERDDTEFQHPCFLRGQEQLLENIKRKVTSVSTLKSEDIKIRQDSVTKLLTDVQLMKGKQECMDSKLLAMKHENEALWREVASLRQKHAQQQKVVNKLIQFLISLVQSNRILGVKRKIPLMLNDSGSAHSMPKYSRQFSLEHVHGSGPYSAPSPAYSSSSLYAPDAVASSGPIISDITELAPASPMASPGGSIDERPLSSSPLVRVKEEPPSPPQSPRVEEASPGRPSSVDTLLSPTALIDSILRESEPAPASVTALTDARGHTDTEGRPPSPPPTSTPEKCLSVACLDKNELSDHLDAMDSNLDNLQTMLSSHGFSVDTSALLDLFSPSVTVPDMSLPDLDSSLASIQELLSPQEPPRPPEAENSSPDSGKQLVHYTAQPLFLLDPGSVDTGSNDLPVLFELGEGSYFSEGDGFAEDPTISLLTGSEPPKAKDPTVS
# In short: as §1
# SPIC = target: T2, SPIC (Homo sapiens, UniProt Q8N5J4 1-248); conditions: protein: recombinant; tags: N-terminal GST; dsDNA, one strand shown
# T2 sequence: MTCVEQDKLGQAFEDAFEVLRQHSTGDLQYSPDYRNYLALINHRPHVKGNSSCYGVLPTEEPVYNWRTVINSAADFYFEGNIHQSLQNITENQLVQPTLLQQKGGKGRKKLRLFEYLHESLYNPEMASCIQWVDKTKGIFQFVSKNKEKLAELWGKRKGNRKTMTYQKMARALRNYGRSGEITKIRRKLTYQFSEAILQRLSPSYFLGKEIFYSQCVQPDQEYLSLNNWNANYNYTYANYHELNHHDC
# In short: as §1
# ELF4 = ELF4 (Homo sapiens, UniProt Q99607 1-663); conditions: protein: recombinant; tags: N-terminal GST; dsDNA, one strand shown
# Chain of ELF4 (Q99607 whole entry): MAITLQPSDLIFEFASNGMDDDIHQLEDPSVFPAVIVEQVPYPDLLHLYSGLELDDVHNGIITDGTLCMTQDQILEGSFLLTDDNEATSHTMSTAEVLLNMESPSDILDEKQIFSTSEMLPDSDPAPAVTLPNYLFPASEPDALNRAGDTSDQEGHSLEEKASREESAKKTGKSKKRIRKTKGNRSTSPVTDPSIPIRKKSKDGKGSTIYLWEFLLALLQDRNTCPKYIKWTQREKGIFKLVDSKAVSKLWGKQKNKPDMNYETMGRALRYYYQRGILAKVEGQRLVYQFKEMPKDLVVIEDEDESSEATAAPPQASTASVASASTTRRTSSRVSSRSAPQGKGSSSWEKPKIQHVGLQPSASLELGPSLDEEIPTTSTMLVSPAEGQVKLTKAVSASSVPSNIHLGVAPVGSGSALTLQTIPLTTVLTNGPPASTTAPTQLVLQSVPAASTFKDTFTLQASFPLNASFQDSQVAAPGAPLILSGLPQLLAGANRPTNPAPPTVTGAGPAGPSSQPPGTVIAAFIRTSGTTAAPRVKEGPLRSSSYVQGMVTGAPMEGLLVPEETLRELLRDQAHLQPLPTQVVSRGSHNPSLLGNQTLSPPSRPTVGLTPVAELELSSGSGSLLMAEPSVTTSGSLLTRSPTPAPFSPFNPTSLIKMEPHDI
# In short: as §1
# ELK4 = target: T3, ELK4 (Homo sapiens, UniProt P28324-2 1-405); conditions: protein: recombinant; tags: N-terminal GST; dsDNA, one strand shown
# T3 sequence: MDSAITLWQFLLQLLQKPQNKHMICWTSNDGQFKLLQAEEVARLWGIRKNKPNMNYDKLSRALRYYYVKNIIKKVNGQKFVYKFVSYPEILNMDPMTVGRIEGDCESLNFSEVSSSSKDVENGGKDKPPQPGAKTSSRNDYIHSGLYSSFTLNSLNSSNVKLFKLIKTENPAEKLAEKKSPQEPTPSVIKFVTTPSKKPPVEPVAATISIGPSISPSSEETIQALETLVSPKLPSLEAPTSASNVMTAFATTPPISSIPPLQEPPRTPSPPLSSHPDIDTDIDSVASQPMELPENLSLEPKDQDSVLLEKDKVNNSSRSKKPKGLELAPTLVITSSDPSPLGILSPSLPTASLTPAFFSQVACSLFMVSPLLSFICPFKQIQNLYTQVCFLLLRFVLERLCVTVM
# In short: as §1
# ETV2 = target: T4, ETV2 (Homo sapiens, UniProt O00321 1-342); conditions: protein: recombinant; tags: N-terminal GST; dsDNA, one strand shown
# T4 sequence: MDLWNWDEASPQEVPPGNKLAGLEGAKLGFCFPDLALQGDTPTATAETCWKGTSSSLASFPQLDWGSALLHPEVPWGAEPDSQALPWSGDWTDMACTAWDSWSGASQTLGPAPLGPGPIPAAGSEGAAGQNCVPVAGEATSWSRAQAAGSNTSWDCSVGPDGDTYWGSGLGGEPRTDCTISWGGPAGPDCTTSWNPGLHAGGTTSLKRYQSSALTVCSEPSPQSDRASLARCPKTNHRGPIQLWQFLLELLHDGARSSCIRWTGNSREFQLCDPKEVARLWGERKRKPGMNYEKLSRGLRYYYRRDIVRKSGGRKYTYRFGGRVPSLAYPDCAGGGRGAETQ
# In short: as §1
# ELF3 = target: T5, ELF3 (Homo sapiens, UniProt P78545 1-371); conditions: protein: recombinant; tags: N-terminal GST; dsDNA, one strand shown
# T5 sequence: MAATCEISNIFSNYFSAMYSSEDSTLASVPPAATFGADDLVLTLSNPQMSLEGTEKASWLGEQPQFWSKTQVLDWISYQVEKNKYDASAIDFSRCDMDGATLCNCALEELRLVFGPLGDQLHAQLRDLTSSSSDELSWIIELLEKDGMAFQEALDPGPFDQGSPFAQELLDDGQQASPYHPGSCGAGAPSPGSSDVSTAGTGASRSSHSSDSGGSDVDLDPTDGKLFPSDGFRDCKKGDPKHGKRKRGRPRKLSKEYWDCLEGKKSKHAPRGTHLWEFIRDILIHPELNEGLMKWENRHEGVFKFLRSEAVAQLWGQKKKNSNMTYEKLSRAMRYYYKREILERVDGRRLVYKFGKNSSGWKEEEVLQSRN
# In short: as §1
# CRX = CRX (Homo sapiens, UniProt O43186 1-299); conditions: protein: recombinant; tags: N-terminal GST; dsDNA, one strand shown
# Chain of CRX (O43186 whole entry): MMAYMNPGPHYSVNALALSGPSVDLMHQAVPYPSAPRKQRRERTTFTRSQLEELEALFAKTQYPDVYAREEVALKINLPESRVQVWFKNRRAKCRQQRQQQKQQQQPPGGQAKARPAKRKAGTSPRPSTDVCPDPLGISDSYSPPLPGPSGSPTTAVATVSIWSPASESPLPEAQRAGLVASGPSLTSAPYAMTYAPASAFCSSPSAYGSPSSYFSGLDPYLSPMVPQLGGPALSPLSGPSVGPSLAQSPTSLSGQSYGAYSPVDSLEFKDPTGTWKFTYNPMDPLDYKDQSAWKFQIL
# In short: as §1
# ETV1 = ETV1 (Homo sapiens, UniProt P50549 1-477); conditions: protein: recombinant; tags: N-terminal GST; dsDNA, one strand shown
# Chain of ETV1 (P50549 whole entry): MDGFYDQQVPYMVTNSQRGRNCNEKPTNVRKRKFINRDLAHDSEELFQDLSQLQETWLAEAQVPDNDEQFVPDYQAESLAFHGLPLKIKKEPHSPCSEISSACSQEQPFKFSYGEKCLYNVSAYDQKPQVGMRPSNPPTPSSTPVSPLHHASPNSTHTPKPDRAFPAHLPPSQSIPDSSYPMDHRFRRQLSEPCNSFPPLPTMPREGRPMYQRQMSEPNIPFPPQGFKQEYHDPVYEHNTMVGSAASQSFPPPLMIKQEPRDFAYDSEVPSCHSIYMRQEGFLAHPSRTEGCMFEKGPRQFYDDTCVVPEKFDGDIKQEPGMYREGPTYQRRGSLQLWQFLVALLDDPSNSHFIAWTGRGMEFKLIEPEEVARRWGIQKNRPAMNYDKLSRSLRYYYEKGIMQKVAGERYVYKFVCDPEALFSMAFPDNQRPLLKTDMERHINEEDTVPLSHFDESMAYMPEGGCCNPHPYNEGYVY
# In short: as §1
# ERF = target: T6, ERF (Homo sapiens, UniProt P50548 1-548); conditions: protein: recombinant; tags: N-terminal GST; dsDNA, one strand shown
# T6 sequence: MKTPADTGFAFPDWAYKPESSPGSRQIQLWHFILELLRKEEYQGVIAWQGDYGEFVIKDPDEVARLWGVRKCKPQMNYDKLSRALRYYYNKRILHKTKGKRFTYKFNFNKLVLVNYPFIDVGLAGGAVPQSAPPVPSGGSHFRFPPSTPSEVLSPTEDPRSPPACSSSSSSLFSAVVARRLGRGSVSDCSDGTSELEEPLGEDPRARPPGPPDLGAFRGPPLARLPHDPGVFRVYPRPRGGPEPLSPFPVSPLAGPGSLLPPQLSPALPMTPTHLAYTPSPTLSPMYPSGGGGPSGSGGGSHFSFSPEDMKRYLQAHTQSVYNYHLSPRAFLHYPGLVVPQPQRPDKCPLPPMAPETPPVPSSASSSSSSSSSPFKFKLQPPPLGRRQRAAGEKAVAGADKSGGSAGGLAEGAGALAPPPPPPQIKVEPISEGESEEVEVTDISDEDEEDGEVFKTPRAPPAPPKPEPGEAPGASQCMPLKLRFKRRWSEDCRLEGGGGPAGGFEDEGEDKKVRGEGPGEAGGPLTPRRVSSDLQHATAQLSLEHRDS
# In short: as §1
# ETV3L = target: T7, ETV3L (Homo sapiens, UniProt Q6ZN32 1-361); conditions: protein: recombinant; tags: N-terminal GST; dsDNA, one strand shown
# T7 sequence: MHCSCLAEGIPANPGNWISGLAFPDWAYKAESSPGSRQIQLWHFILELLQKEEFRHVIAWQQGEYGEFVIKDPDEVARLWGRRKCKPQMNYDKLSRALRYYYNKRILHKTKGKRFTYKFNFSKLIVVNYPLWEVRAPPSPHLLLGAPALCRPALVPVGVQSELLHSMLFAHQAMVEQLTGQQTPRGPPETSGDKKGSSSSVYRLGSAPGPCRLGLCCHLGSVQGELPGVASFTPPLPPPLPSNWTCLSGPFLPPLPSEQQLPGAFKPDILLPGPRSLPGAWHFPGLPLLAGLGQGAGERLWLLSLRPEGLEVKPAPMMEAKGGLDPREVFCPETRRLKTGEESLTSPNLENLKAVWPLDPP
# In short: as §1
# ETS2 = target: T8, ETS2 (Homo sapiens, UniProt P15036 1-469); conditions: protein: recombinant; tags: N-terminal GST; dsDNA, one strand shown
# T8 sequence: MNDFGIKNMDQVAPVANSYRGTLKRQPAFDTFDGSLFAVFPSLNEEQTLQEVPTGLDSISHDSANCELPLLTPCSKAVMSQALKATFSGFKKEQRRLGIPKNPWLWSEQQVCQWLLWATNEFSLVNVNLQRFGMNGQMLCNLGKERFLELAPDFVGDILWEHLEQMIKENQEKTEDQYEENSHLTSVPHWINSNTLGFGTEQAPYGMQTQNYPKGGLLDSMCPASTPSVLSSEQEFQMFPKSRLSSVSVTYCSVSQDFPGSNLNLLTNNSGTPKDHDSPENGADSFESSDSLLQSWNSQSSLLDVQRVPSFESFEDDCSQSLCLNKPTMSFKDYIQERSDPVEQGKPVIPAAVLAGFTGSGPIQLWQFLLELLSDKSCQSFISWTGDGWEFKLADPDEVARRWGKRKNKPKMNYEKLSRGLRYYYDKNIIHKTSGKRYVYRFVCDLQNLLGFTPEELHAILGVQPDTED
# In short: as §1
# SPDEF = target: T9, SPDEF (Homo sapiens, UniProt O95238 1-335); conditions: protein: recombinant; tags: N-terminal GST; dsDNA, one strand shown
# T9 sequence: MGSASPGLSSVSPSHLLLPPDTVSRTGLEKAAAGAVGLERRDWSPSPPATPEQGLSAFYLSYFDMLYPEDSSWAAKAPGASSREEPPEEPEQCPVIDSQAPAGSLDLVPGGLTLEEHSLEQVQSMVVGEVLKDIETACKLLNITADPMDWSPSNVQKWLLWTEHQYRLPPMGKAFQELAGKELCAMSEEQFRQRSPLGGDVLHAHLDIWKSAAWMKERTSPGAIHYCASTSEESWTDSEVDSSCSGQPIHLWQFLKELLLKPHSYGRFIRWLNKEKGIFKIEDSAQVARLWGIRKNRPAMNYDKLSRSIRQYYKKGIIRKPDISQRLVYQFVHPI
# In short: as §1
# ETV7 = target: T10, ETV7 (Homo sapiens, UniProt Q9Y603 1-341); conditions: protein: recombinant; tags: N-terminal GST; dsDNA, one strand shown
# T10 sequence: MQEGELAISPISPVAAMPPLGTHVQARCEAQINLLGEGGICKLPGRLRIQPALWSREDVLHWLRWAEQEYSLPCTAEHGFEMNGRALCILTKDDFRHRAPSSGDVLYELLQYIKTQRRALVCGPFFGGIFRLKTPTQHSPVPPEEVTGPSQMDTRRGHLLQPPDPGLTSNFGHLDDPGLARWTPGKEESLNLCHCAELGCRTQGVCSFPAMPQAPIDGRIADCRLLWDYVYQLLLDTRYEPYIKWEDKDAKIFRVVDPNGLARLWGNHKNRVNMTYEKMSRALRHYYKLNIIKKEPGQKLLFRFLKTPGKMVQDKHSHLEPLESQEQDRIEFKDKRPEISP
# In short: as §1
# ELF5 = target: T11, ELF5 (Homo sapiens, UniProt Q9UKW6-2 1-255); conditions: protein: recombinant; tags: N-terminal GST; dsDNA, one strand shown
# T11 sequence: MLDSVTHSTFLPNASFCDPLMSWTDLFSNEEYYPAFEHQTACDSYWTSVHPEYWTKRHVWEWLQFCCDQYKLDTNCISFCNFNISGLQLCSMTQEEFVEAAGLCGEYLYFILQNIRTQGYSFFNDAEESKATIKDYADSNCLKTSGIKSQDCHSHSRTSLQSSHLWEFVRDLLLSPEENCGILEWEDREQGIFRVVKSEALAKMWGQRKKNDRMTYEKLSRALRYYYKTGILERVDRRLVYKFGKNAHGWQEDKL
# In short: as §1
# ETV3 = target: T12, ETV3 (Homo sapiens, UniProt P41162-2 1-143); conditions: protein: recombinant; tags: N-terminal GST; dsDNA, one strand shown
# T12 sequence: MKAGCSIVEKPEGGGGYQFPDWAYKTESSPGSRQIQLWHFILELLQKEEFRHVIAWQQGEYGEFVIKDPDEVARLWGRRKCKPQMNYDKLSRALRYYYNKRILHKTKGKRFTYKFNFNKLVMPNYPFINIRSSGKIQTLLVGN
# In short: as §1
# ETV6 = ETV6 (Homo sapiens, UniProt P41212 1-452); conditions: protein: recombinant; tags: N-terminal GST; dsDNA, one strand shown
# Chain of ETV6 (P41212 whole entry): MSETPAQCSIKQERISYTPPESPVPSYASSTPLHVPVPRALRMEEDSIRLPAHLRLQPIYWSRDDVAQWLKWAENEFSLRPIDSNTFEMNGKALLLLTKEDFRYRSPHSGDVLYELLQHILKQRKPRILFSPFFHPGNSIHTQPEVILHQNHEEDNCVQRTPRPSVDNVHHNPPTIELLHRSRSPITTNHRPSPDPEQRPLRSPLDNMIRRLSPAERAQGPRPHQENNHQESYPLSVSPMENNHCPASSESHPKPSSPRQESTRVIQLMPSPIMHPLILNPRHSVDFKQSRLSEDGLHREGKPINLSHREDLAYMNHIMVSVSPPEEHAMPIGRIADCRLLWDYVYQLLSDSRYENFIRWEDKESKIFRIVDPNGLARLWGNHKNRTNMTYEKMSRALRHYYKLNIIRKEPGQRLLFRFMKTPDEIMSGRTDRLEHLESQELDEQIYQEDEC
# In short: as §1
sequence,measurement,setting,value
TCCCAC,binding signal,FEV,"1.38 fold enrichment (6-mer frequency, TF over GST control)"
same,binding signal,ETV5,"1.37 fold enrichment (6-mer frequency, TF over GST control)"
same,binding signal,HSF1,"1.17 fold enrichment (6-mer frequency, TF over GST control)"
same,binding signal,SPIC,"1.17 fold enrichment (6-mer frequency, TF over GST control)"
same,binding signal,ELF4,"1.34 fold enrichment (6-mer frequency, TF over GST control)"
same,binding signal,ELK4,"1.34 fold enrichment (6-mer frequency, TF over GST control)"
same,binding signal,ETV2,"1.12 fold enrichment (6-mer frequency, TF over GST control)"
same,binding signal,ELF3,"1.46 fold enrichment (6-mer frequency, TF over GST control)"
same,binding signal,CRX,"1.34 fold enrichment (6-mer frequency, TF over GST control)"
same,binding signal,ETV1,"1.34 fold enrichment (6-mer frequency, TF over GST control)"
same,binding signal,ERF,"1.5 fold enrichment (6-mer frequency, TF over GST control)"
same,binding signal,ETV3L,"1.31 fold enrichment (6-mer frequency, TF over GST control)"
same,binding signal,ETS2,"1.23 fold enrichment (6-mer frequency, TF over GST control)"
same,binding signal,SPDEF,"1.33 fold enrichment (6-mer frequency, TF over GST control)"
same,binding signal,ETV7,"1.41 fold enrichment (6-mer frequency, TF over GST control)"
same,binding signal,ELF5,"1.47 fold enrichment (6-mer frequency, TF over GST control)"
same,binding signal,ETV3,"1.24 fold enrichment (6-mer frequency, TF over GST control)"
same,binding signal,ETV6,"1.4 fold enrichment (6-mer frequency, TF over GST control)"
